# Assay results from PubChem BioAssay (NCATS).
# “And” between values parts separate entries of the source, which are not always exact repeats. Equal values may be shown once. Results filed as inconclusive are left out. Entries that show only a call come without a potency. The source holds several records for some structures; these can differ, active in one and inactive in another. The source made the active and inactive calls. Unless noted, calls come from the whole dose curve; as a rule, active = well fitted inhibition curve with a large enough effect; inconclusive = small, poorly fitted or top-dose-only effect; inactive = flat fitted curve, though single readings scatter.
# Molecular target: Retinoic acid receptor RXR-alpha (Homo sapiens) (UniProt P19793)
# Experiment: qHTS assay for small molecule antagonists of retinoid X receptor alpha signaling (AID 588546; active = well fitted inhibition curve with a large enough effect in the signal ratio, with a control signal flat, not every such curve was filed as active; the % refers to the signal ratio;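 for max response: cells stimulated with 9-cis-retinoic acid as agonist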)
# Conditions: HEK293T RXRa-UAS-bla, beta-lactamase ratio, antagonist mode
# How it was run: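 Beta-lactamase reporter inhibition, read as CCF4 fluorescence ratio (ex 405, em 460/530 nm) after 2 h at RT. HEK293T UAS-bla cells, 2500/well, were stimulated with 9-cis-RA at 500 or 100 nM final alongside test compound for 18 h at 37 C.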
# Potency is the fitted concentration of half-maximal effect.
# Chain of Retinoic acid receptor RXR-alpha (Homo sapiens) (P19793 whole entry, looked up): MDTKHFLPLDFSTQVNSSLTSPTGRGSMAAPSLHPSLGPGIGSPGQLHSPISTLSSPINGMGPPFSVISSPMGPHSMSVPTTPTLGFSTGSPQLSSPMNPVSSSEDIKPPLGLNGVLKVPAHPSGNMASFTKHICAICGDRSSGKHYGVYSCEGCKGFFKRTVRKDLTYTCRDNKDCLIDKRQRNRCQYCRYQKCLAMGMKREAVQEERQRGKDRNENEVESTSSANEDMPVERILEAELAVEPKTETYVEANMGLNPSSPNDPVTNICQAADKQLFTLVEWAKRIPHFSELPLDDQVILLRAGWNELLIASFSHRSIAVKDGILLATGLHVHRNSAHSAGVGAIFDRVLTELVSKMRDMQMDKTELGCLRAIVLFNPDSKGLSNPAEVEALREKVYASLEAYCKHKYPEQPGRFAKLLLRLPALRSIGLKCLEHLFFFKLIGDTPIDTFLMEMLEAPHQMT
SMILES,max response,Potency
CCC(=O)O[C@H]1CC[C@H]2[C@@H]3CCC4=CC(=O)CC[C@]4(C)[C@H]3CC[C@]12C,-0.425% (inactive),
COP(=S)(OC)Oc1ccc(Sc2ccc(OP(=S)(OC)OC)cc2)cc1,-19.4% (inactive),
CN(C)C(=S)SSC(=S)N(C)C,,44.7 µM (active)
Oc1ccc(Cl)cc1Cc1cc(Cl)ccc1O,,14.1 µM (active)
C=CCOC(Cn1ccnc1)c1ccc(Cl)cc1Cl (centres undefined),-20.3% (inactive) and -31.1% (inactive),
O=C(NC(=O)c1c(F)cccc1F)Nc1cc(Cl)c(OC(F)(F)C(F)C(F)(F)F)cc1Cl (centres undefined),-7.55% (inactive),
C[C@H]1C(=O)O[C@@H]2CCN3CC=C(COC(=O)[C@](C)(O)[C@]1(C)O)[C@H]23,-1.01% (inactive),
CCCCCCCCC(=O)NCc1ccc(O)c(OC)c1,-5.69% (inactive),
COP(=O)(OC)OC=C(Cl)Cl,5.84% (inactive) and -9.46% (inactive) and -14.2% (inactive),
CCNc1nc(Cl)nc(NCC)n1,2.68% (inactive),
Oc1c(Br)cc(Br)cc1Br,-6.81% (inactive) and -18.8% (inactive),
Cc1ccc(N=CN(C)C=Nc2ccc(C)cc2C)c(C)c1,-33.7% (inactive),
CC[n+]1c(-c2ccccc2)c2cc(N)ccc2c2ccc(N)cc21,,8.91 µM (active)
O=C(Nc1ccc(Cl)cc1)Nc1ccc(Cl)c(Cl)c1,,10 µM (active)
O=c1n(Cl)c(=O)n(Cl)c(=O)n1Cl,2.47% (inactive),
CNC(=O)Oc1cccc2ccccc12,8.76% (inactive) and -2.97% (inactive),
COCC(=O)N(c1c(C)cccc1C)C(C)C(=O)OC (centres undefined),-3.83% (inactive),

# Molecular target: Voltage-gated inwardly rectifying potassium channel KCNH2 (Homo sapiens) (UniProt Q12809)
# Experiment: qHTS Assay for Small Molecule Inhibitors of the Human hERG Channel Activity (AID 588834);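 note: lower thallium flux fluorescence means stronger hERG block; nearly all actives have a fitted effect of over 50% in size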
# Conditions: U2OS BacMam hERG, FluxOR thallium flux fluorescence; series mostly up to 46.1 µM
# How it was run: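 U2OS cells BacMam-transduced with hERG, 2000 cells/well, compound ~10 min at 37 °C before stimulation buffer. FluxOR thallium flux fluorescence read kinetically on FDSS; decrease indicates block; AC50 from Hill fits.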
# Chain of Voltage-gated inwardly rectifying potassium channel KCNH2 (Homo sapiens) (Q12809 whole entry, looked up): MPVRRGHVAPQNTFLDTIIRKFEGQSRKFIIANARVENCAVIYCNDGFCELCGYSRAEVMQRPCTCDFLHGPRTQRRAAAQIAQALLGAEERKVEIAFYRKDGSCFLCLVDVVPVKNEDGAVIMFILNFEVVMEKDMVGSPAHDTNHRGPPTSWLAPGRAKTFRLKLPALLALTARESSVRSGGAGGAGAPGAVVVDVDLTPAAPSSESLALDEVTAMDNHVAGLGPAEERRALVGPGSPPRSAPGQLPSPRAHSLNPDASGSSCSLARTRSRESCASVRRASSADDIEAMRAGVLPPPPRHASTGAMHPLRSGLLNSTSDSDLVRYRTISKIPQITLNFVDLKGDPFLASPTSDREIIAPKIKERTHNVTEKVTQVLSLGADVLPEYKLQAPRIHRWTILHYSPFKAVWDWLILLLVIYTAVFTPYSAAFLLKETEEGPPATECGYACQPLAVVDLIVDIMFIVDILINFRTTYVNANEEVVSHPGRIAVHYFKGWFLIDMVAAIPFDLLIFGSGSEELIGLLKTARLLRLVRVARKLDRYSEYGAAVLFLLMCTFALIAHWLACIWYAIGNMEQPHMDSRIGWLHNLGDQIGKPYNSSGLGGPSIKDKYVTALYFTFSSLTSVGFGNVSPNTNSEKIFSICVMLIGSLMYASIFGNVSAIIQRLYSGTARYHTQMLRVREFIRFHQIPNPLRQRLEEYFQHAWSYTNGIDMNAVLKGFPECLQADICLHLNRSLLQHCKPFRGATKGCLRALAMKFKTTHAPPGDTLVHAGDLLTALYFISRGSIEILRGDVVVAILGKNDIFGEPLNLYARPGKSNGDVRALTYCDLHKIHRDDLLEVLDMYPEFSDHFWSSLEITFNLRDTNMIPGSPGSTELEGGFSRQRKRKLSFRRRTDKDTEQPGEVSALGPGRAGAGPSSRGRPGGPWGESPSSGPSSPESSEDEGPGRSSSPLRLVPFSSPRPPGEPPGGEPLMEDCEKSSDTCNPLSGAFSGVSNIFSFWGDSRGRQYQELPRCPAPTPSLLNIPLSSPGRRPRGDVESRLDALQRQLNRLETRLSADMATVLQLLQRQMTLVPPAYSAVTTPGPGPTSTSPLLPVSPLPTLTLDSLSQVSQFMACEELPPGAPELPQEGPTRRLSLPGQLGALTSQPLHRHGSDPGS
row,SMILES,Potency
1,CN(C)C(=O)Oc1cc(OC(=O)N(C)C)cc(C(O)CNC(C)(C)C)c1 (centres undefined),inactive
2,O=C(CCl)c1ccc(Cl)cc1Cl,inactive
3,c1cc(CN2CCCCC2)cc(OCCCNc2nc3ccccc3s2)c1,12.6 µM (active)
4,CCC(=O)O[C@H]1CC[C@H]2[C@@H]3CCC4=CC(=O)CC[C@]4(C)[C@H]3CC[C@]12C,inactive
5,COP(=S)(OC)Oc1ccc(Sc2ccc(OP(=S)(OC)OC)cc2)cc1,inactive
6,C[C@@H]1CN(C2CCC(C#N)(c3ccc(F)cc3)CC2)CC[C@]1(C(=O)O)c1ccccc1 (some centres undefined),inactive
7,CN(C)C(=S)SSC(=S)N(C)C,inactive and 44.7 µM (active)
8,CCC1(c2cccc(O)c2)CCCCN(C)C1 (centres undefined),inactive
9,Oc1ccc(Cl)cc1Cc1cc(Cl)ccc1O,inactive
11,NC(N)=N/N=C/c1c(Cl)cccc1Cl,inactive
12,O=C(NC(=O)c1c(F)cccc1F)Nc1cc(Cl)c(OC(F)(F)C(F)C(F)(F)F)cc1Cl (centres undefined),inactive
14,CCOC(=O)c1cncn1C(C)c1ccccc1 (centres undefined),inactive
15,C[C@H]1C(=O)O[C@@H]2CCN3CC=C(COC(=O)[C@](C)(O)[C@]1(C)O)[C@H]23,inactive
16,CCCCCCCCC(=O)NCc1ccc(O)c(OC)c1,inactive

row,SMILES,Potency
1,COP(=O)(OC)OC=C(Cl)Cl,inactive
2,CCNc1nc(Cl)nc(NCC)n1,inactive
3,Oc1c(Br)cc(Br)cc1Br,inactive
4,CN(C)c1ccc(C(=C2C=CC(=[N+](C)C)C=C2)c2ccccc2)cc1,inactive
5,N#Cc1nn(-c2c(Cl)cc(C(F)(F)F)cc2Cl)c(N)c1S(=O)C(F)(F)F (centres undefined),inactive
6,CC[n+]1c(-c2ccccc2)c2cc(N)ccc2c2ccc(N)cc21,inactive
7,C[N+]1(C)[C@@H]2CC[C@H]1CC(OC(=O)C(CO)c1ccccc1)C2 (some centres undefined),inactive
8,COP(=O)(OC)C(O)C(Cl)(Cl)Cl (centres undefined),inactive
9,CCCCCCCCCCCC[N+](C)(C)CCOc1ccccc1,2.82 µM (active) and 5.01 µM (active)
10,O=c1n(Cl)c(=O)n(Cl)c(=O)n1Cl,inactive
11,CC(C)=C[C@@H]1[C@@H](C(=O)OCc2coc(Cc3ccccc3)c2)C1(C)C,inactive
12,C[C@@H]1C[C@@H]([C@H](O)CC2CC(=O)NC(=O)C2)C(=O)[C@@H](C)C1,inactive
13,CNC(=O)Oc1cccc2ccccc12,inactive
14,C[C@@H]1O[C@@H](O[C@@H]2C=C3CC[C@@H]4[C@H](CC[C@]5(C)[C@@H](c6ccc(=O)oc6)CC[C@]45O)[C@@]3(C)CC2)[C@H](O)[C@H](O)[C@H]1O,inactive
15,COCC(=O)N(c1c(C)cccc1C)C(C)C(=O)OC (centres undefined),inactive
16,Nc1ccc(N)cc1,inactive
